# Reference: the supplement of paper PMC8728848
# Only a selection was taken, and the strongest signals are over-represented in it overall.
# B1: Factor H (Homo sapiens), P08603 (protein)
# chain: MRLLAKIICLMLWAICVAEDCNELPPRRNTEILTGSWSDQTYPEGTQAIYKCRPGYRSLGNVIMVCRKGEWVALNPLRKCQKRPCGHPGDTPFGTFTLTGGNVFEYGVKAVYTCNEGYQLLGEINYRECDTDGWTNDIPICEVVKCLPVTAPENGKIVSSAMEPDREYHFGQAVRFVCNSGYKIEGDEEMHCSDDGFWSKEKPKCVEISCKSPDVINGSPISQKIIYKENERFQYKCNMGYEYSERGDAVCTESGWRPLPSCEEKSCDNPYIPNGDYSPLRIKHRTGDEITYQCRNGFYPATRGNTAKCTSTGWIPAPRCTLKPCDYPDIKHGGLYHENMRRPYFPVAVGKYYSYYCDEHFETPSGSYWDHIHCTQDGWSPAVPCLRKCYFPYLENGYNQNYGRKFVQGKSIDVACHPGYALPKAQTTVTCMENGWSPTPRCIRVKTCSKSSIDIENGFISESQYTYALKEKAKYQCKLGYVTADGETSGSITCGKDGWSAQPTCIKSCDIPVFMNARTKNDFTWFKLNDTLDYECHDGYESNTGSTTGSIVCGYNGWSDLPICYERECELPKIDVHLVPDRKKDQYKVGEVLKFSCKPGFTIVGPNSVQCYHFGLSPDLPICKEQVQSCGPPPELLNGNVKEKTKEEYGHSEVVEYYCNPRFLMKGPNKIQCVDGEWTTLPVCIVEESTCGDIPELEHGWAQLSSPPYYYGDSVEFNCSESFTMIGHRSITCIHGVWTQLPQCVAIDKLKKCKSSNLIILEEHLKNKKEFDHNSNIRYRCRGKEGWIHTVCINGRWDPEVNCSMAQIQLCPPPPQIPNSHNMTTTLNYRDGEKVSVLCQENYLIQEGEEITCKDGRWQSIPLCVEKIPCSQPPQIEHGTINSSRSSQESYAHGTKLSYTCEGGFRISEENETTCYMGKWSSPPQCEGLPCKSPPEISHGVVAHMSDSYQYGEEVTYKCFEGFGIDGPAIAKCLGEKWSHPPSCIKTDCLSLPSFENAIPMGEKKDVYKAGEQVTYTCATYYKMDGASNVTCINSRWTGRPTCRDTSCVNPPTVQNAYIVSRQMSKYPSGERVRYQCRSPYEMFGDEEVMCLNGNWTEPPQCKDSTGKCGPPPPIDNGDITSFPLSVYAPASSVEYQCQNLYQLEGNKRITCRNGQWSEPPKCLHPCVISREIMENYNIALRWTAKQKLYSRTGESVEFVCKRGYRLSSRSHTLRTTCWDGKLEYPTCAKR
# Key:
# Experiment in all cases: glycan array binding signal (z-score within array); higher = stronger binding
# Conditions in all cases: glycan notation: IUPAC condensed, linker removed
# [1] = biological target: Fuc(a1-2)Gal(b1-3)GalNAc(b1-3)Gal
# Summary of the method: (§1)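 Arrays were curated from the Consortium for Functional Glycomics database, 3228 in total, and kept only where the protein sequence was available. Binding is expressed as a within-array Z-score. This score was averaged across arrays of the same protein sequence at different concentrations or buffers and across linkers, and negative values can be read as non-binding.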
# [2] = biological target: Fuc(a1-2)Gal(b1-3)GalNAc(b1-3)Gal(a1-4)Gal(b1-4)Glc
# Summary of the method: as §1
# Fuc(a1-2)Gal(b1-4)GlcNAc = biological target: Fuc(a1-2)Gal(b1-4)GlcNAc
# Summary of the method: as §1
# Fuc(a1-2)[Gal(a1-3)]Gal = biological target: Fuc(a1-2)[Gal(a1-3)]Gal
# Summary of the method: as §1
# [3] = biological target: Fuc(a1-2)[GalNAc(b1-3)]Gal
# Summary of the method: as §1
# [4] = biological target: Fuc(a1-3)[Gal(b1-4)]Glc6S
# Summary of the method: as §1
# [5] = biological target: Gal(a1-3)[Gal(a1-4)]Gal(b1-4)GlcNAc
# Summary of the method: as §1
# Gal(a1-4)Gal(b1-4)GlcNAc = biological target: Gal(a1-4)Gal(b1-4)GlcNAc
# Summary of the method: as §1
# [6] = biological target: Gal(b1-3)[GlcNAc(b1-6)]GalNAc
# Summary of the method: as §1
# [7] = biological target: Gal(b1-4)GlcNAc(b1-3)Gal(b1-4)Glc
# Summary of the method: as §1
# [8] = biological target: Gal(b1-4)GlcNAc(b1-3)[Gal(b1-4)GlcNAc(b1-6)]Gal(b1-4)GlcNAc
# Summary of the method: as §1
# [9] = biological target: Gal(b1-4)GlcNAc(b1-6)Gal(b1-4)GlcNAc
# Summary of the method: as §1
# [10] = biological target: Gal(b1-4)GlcNAc(b1-6)[Gal(b1-3)]GalNAc
# Summary of the method: as §1
# Gal3S4S(b1-4)GlcNAc = biological target: Gal3S4S(b1-4)GlcNAc
# Summary of the method: as §1
# Gal3S6S(b1-4)GlcNAc6S = biological target: Gal3S6S(b1-4)GlcNAc6S
# Summary of the method: as §1
# Gal6S(b1-4)Glc6S = biological target: Gal6S(b1-4)Glc6S
# Summary of the method: as §1
# [11] = biological target: GlcNAc(a1-3)Gal(b1-4)GlcNAc
# Summary of the method: as §1
# GlcNAc(b1-3)Man = biological target: GlcNAc(b1-3)Man
# Summary of the method: as §1
# [12] = biological target: GlcNAc(b1-3)[GlcNAc(b1-6)]GalNAc
# Summary of the method: as §1
# [13] = biological target: GlcNAc(b1-4)Gal(b1-4)GlcNAc
# Summary of the method: as §1
# [14] = biological target: GlcNAc(b1-4)GlcNAc(b1-4)GlcNAc(b1-4)GlcNAc(b1-4)GlcNAc(b1-4)GlcNAc
# Summary of the method: as §1
# Kdn(a2-3)Gal(b1-3)GlcNAc = biological target: Kdn(a2-3)Gal(b1-3)GlcNAc
# Summary of the method: as §1
# [15] = biological target: Man(a1-2)Man(a1-3)[Man(a1-2)Man(a1-6)]Man
# Summary of the method: as §1
# Man(b1-4)GlcNAc = biological target: Man(b1-4)GlcNAc
# Summary of the method: as §1
# [16] = biological target: Neu5Ac(a2-3)Gal(b1-3)GalNAc6S
# Summary of the method: as §1
# [17] = biological target: Neu5Ac(a2-3)Gal(b1-4)GlcNAc(b1-2)Man(a1-3)[Neu5Ac(a2-6)Gal(b1-4)GlcNAc(b1-2)Man(a1-6)]Man(b1-4)GlcNAc(b1-4)GlcNAc
# Summary of the method: as §1
# [18] = biological target: Neu5Ac(a2-6)Gal(b1-4)GlcNAc(b1-2)Man(a1-3)[Neu5Ac(a2-6)Gal(b1-4)GlcNAc(b1-2)Man(a1-6)]Man(b1-4)GlcNAc(b1-4)GlcNAc
# Summary of the method: as §1
# Neu5Gc(a2-3)Gal(b1-4)Glc = biological target: Neu5Gc(a2-3)Gal(b1-4)Glc
# Summary of the method: as §1
# Neu5Gc(a2-6)GalNAc = biological target: Neu5Gc(a2-6)GalNAc
# Summary of the method: as §1
binder,measurement,setting,value
B1,glycan array binding signal (z-score),[1],3.46
same,glycan array binding signal (z-score),[2],0.586
same,glycan array binding signal (z-score),Fuc(a1-2)Gal(b1-4)GlcNAc,3.15
same,glycan array binding signal (z-score),Fuc(a1-2)[Gal(a1-3)]Gal,-0.294
same,glycan array binding signal (z-score),[3],3.61
same,glycan array binding signal (z-score),[4],-0.418
same,glycan array binding signal (z-score),[5],-0.355
same,glycan array binding signal (z-score),Gal(a1-4)Gal(b1-4)GlcNAc,-0.467
same,glycan array binding signal (z-score),[6],-0.403
same,glycan array binding signal (z-score),[7],-0.248
same,glycan array binding signal (z-score),[8],-0.173
same,glycan array binding signal (z-score),[9],-0.316
same,glycan array binding signal (z-score),[10],-0.537
same,glycan array binding signal (z-score),Gal3S4S(b1-4)GlcNAc,-0.168
same,glycan array binding signal (z-score),Gal3S6S(b1-4)GlcNAc6S,11.8
same,glycan array binding signal (z-score),Gal6S(b1-4)Glc6S,0.498
same,glycan array binding signal (z-score),[11],-0.015
same,glycan array binding signal (z-score),GlcNAc(b1-3)Man,2.51
same,glycan array binding signal (z-score),[12],1
same,glycan array binding signal (z-score),[13],0.172
same,glycan array binding signal (z-score),[14],-0.101
same,glycan array binding signal (z-score),Kdn(a2-3)Gal(b1-3)GlcNAc,1.99
same,glycan array binding signal (z-score),[15],0.253
same,glycan array binding signal (z-score),Man(b1-4)GlcNAc,-0.282
same,glycan array binding signal (z-score),[16],-0.221
same,glycan array binding signal (z-score),[17],0.231
same,glycan array binding signal (z-score),[18],-0.439
same,glycan array binding signal (z-score),Neu5Gc(a2-3)Gal(b1-4)Glc,-0.053
same,glycan array binding signal (z-score),Neu5Gc(a2-6)GalNAc,-0.411
